# Screens (PubChem)
# Hits are enriched below; roughly 4.7% of the tested compounds scored in any of these assays.
# D1 antag: Antagonist of Human D 1 Dopamine Receptor: qHTS; D(1A) dopamine receptor (Homo sapiens), P21728; HEK293 TREx D1 cells, calcium flux, dopamine EC80; stronger effect = lower value; activity change, negative = inhibition, % at 10 µM; hit rate 3.2% among 360,000; AID 504652, 2011; in the data active = activity change below about -30%; note: % is set by controls: 0 for no effect and ±100 for the full control effect
#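 Using tetracycline-induced force-coupled D1 Hek293 cells and a calcium dye, signals were followed for 180 s after compound, then for 180 s after EC80 dopamine, to detect inhibitors.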
# TRHR agonist-1: qHTS for Small Molecule Agonists and Allosteric Enhancers of Human TRH Receptor: Primary Screen for Agonists; Thyrotropin-releasing hormone receptor (Homo sapiens), P34981; TRHR cells, calcium flux fluo-8, FDSS agonist mode; activation, % at 2 µM; hit rate 0.18% among 360,000; AID 493084, 2011; note: 0% is about no effect
# Target sequence (P34981 whole entry, looked up): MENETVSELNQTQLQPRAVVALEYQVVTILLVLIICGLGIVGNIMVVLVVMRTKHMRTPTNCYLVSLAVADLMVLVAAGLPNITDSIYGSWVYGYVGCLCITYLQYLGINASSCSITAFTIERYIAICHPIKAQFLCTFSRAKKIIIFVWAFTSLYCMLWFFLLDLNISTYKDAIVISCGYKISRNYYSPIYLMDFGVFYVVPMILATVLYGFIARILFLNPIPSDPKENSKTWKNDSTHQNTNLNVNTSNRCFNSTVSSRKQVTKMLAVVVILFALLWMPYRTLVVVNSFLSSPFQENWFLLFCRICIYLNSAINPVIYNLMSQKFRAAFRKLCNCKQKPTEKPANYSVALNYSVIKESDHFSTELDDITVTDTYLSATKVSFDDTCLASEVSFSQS
#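 Agonist-mode FDSS calcium read (Ex 480/Em 530, 1 s cycles) in 1536-well TRHR cells with fluo-8 dye, after 10-cycle baseline and 23 nL compound addition; TRH at EC20 (10 nM final) added afterwards for the enhancer phase.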
# D1 PAM: Potentiators of Human D1 Dopamine Receptor: qHTS | HEK293 TREx D1 cells, calcium flux, dopamine EC20 potentiation | potentiation, % at 10 µM | D(1A) dopamine receptor (Homo sapiens), P21728 | hit rate 0.036% among 360,000; in the data active = potentiation above about 30%; note: 0% is about no effect
# D1 agonist: Allosteric Agonists of the Human D1 Dopamine Receptor: qHTS; D(1A) dopamine receptor (Homo sapiens), P21728; HEK293 T-REx D1 cells, calcium flux, agonist mode; activation, % at 2 µM; hit rate 1% among 360,000; note: 0% is about no effect
#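 Agonism was scored from calcium flux recorded over 180 s (1 read/s) after pintool compound addition, following a 10-cycle baseline. Cells were inducible force-coupled HEK293 TREx D1, plated overnight at 30 C and loaded with no-wash calcium dye.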
# TRHR enhancer-1: qHTS for Small Molecule Agonists and Allosteric Enhancers of Human TRH Receptor: Primary Screen for Enhancers | Thyrotropin-releasing hormone receptor (Homo sapiens), P34981 | TRHR cells, fluo-8 calcium fluorescence, EC20 TRH enhancement | enhancement, % at 2 µM | hit rate 0.66% among 360,000; in the data active = enhancement above about 30%; note: 0% is about no effect
#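 TRHR-expressing cells loaded with fluo-8 calcium dye were read kinetically (ex 480/em 530) during compound addition, then stimulated with an EC20 of TRH (10 nM final). Enhancement of the Gq-mediated intracellular calcium response was scored.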
# TRHR enhancer-2: qHTS for Small Molecule Agonists and Allosteric Enhancers of Human TRH Receptor: Confirmation Screen for Enhancers; 970 tested, under 10 active; activity change, negative = inhibition, % at 46.1 µM; TRH receptor cell assay, enhancer confirmation qHTS; AID 493076, 2011; shares compounds with TRHR enhancer-1; active = well fitted curve in the direction sought with a large enough effect; inconclusive = small, poorly fitted or top-dose-only effect, or another doubt; inactive = no such curve, though single readings can be large; an effect the other way counts as inactive or inconclusive;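 note: compound effect scored on response to added TRH at EC20 of 10 nM; 0% is about no effect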
# TRHR agonist-2: qHTS for Small Molecule Agonists and Allosteric Enhancers of Human TRH Receptor: Confirmation Screen for Agonists; shares compounds with TRHR enhancer-1; TRHR-expressing cells, agonist activation read-out; Potency, µM (doses to about 46.1 µM), for the others: top-dose activation, usual class: activators; hit rate 8% among 970; active = well fitted curve in the direction sought with a large enough effect; inconclusive = small, poorly fitted or top-dose-only effect, or another doubt; inactive = no such curve, though single readings can be large; an effect the other way counts as inactive or inconclusive; note: potency is the fitted concentration of half-maximal effect; 0% is about no effect; nearly all actives have a fitted effect of over 75% in size
# Numbers without * were called inactive; ? = inconclusive; / = no result shown. Cut-off read from the data, not from the text of the source, unless noted: active = activation above about 30%; inactive = the rest.
SMILES,D1 antag,TRHR agonist-1,D1 PAM,D1 agonist,TRHR enhancer-1,TRHR enhancer-2,TRHR agonist-2
Cc1ccc(NC(=O)C2CCN(S(=O)(=O)c3ccc4[nH]c(=O)ccc4c3)CC2)cc1C,2,0,4,2,2,/,/
CCCCc1c(O)nc(SCC(=O)NCCc2ccc(OC)c(OC)c2)[nH]c1=O,-1,0,-4,1,41*,9,1%
COc1ccc(N2C(=O)CC(Sc3nc(C)cc(C)c3C#N)C2=O)cc1 (stereo not given),-5,0,0,4,41*,-4,1%
CCOC(=O)c1nnn(-c2nonc2N)c1CSc1nnc(N)s1,1,0,-2,-2,52*,-1,1%
CC1(c2ccc(Cl)cc2)CC(C)(C)N(C(=O)c2cccc(F)c2)c2ccccc21 (stereo not given),15,2,-1,0,-9,/,/
CC1(C)CCC(C)(C)c2cc([S+](=O)([O-])N3CCN([S+](=O)([O-])c4c(F)cccc4F)CC3)ccc21,-5,-1,3,-1,-2,/,/
CC(C)c1cc(-c2nc(-c3ccccc3)no2)n[nH]1,2,1,-4,1,7,/,/
CC1CCC(NC(=O)c2cc3c(s2)CCCC3)CC1 (stereo not given),16,0,-3,1,-3,/,/
Nc1[nH]c2cc([N+](=O)[O-])ccc2c1-c1ccccn1,-12,31*,-12,65*,-8,2,?
CCCCC(O)C(=O)Nc1cc(C(F)(F)F)ccc1Cl (stereo not given),-18,-3,0,2,1,/,/
COc1cc(/C=C2\SC(=S)N(Nc3ccccc3)C2=O)ccc1O,-3,35*,-4,122*,-6,2,16µM*
COc1ccc(NC(=O)c2sc3nc(C)c(C(=O)Nc4ccc(C)cc4C)c(-c4ccc(C)o4)c3c2N)cc1,7,5,-1,15,1,/,/
Cc1cccc2cc3c(N)c(C(=O)N4CCc5ccccc54)sc3nc12,-26,53*,4,126*,13,?,18µM*
CCc1cc(C(=O)N2CCCC(CCC(=O)N3CCN(c4ccccn4)CC3)C2)no1 (stereo not given),-5,-2,-7,1,42*,1,1%
COc1ccc(N=C2O/C(=C/c3sc(=S)n(CC4CCCO4)c3O)N=C2C#N)cc1 (stereo not given),2,2,11,3,43*,-3,4%
Cc1ccc(NC(=O)CN2CCc3ccccc3C2)cc1S(=O)(=O)N(C)C,-2,0,-6,4,58*,-4,0%
COc1ccc(S(=O)(=O)N2CCCCCC2)cc1C(=O)N(C)Cc1ccc(OC)c(OC)c1OC,17,0,-3,0,-9,/,/
O=C(NC1CC(=O)N(c2ccc(Cl)cc2)C1)c1cc2ccccc2o1 (stereo not given),/,0,0,-4,-1,/,/
Cn1c(C(=O)NCc2ccc(Cl)cc2)cc2c(=O)n(C)c3ccccc3c21,3,0,-2,-1,12,/,/
CCOC(=O)c1ccccc1NC(=O)N1CCC(N2CCN(Cc3ccccc3)C(=O)C2=O)CC1,-13,0,-3,1,-3,/,/
S=C(NCc1ccco1)Nc1ccc(N2CCOCC2)cc1,-6,1,-6,3,53*,-3,0%
CCN1C(=O)c2ccccc2S(=O)(=O)c2ccc(C(=O)NC(C)C)cc21,-25,1,-12,0,53*,-3,0%
CC(C)NS(=O)(=O)c1ccc(OCC(=O)Nc2ccc3c(c2)OCO3)cc1,-27,0,-2,1,7,/,/
Cn1nnnc1SCc1c(F)cccc1F,-8,0,-7,3,42*,?,2%
CC(C)(C)c1ccc(C(=O)Nc2ccc(F)cc2)s1,-24,1,-10,11,0,/,/
SMILES,D1 antag,TRHR agonist-1,D1 PAM,D1 agonist,TRHR enhancer-1,TRHR enhancer-2,TRHR agonist-2
CCOC(=O)c1cc(C)sc1NC(=O)CSC1=NCCS1,2,0,-4,2,56*,-5,6%
O=C(COC(=O)C1COc2ccccc2O1)Nc1ccc(Cl)cc1 (stereo not given),-12,0,/,1,4,/,/
C=CCn1c(=O)c(C(=O)OCC)c(O)c2ccccc21,3,0,4,2,6,/,/
Cc1ccc(S(=O)(=O)N2CCN(CC(=O)Nc3ccc4c(c3)CCC4)CC2)cc1C,-2,0,-2,3,44*,-2,4%
Cc1cc(=O)oc2c(CN3CCCC3)c(O)c(Cl)cc12,-12,-2,-3,17,59*,-12,3%
Cn1nnnc1Sc1ncnc2scc(-c3ccc4ccccc4c3)c12,-13,2,-5,10,0,/,/
O=C(CCCOc1ccccc1)Nc1nccs1,-9,0,-1,5,22,/,/
Cc1ccc2[nH]c(CCN(C)C)c(CC#N)c2c1,9,0,-2,20,66*,-6,?
COc1ccc(NC(=O)COC(=O)C2CC2)c(OC)c1,-7,0,1,-1,-1,/,/
O=C(NCc1ccccc1)c1noc2c1CCCCC2,-5,0,0,3,-1,/,/
COc1ccc([C@@H]2[C@@H]3C(=O)N(C(C)(C)C)C(=O)[C@@H]3[C@]3(Cc4ccc(Cl)cc4)C(=O)N(c4cccc(C)c4)C(=O)N23)cc1,-1,1,3,1,-5,/,/
COc1ccc(N2C(=O)C(CN3CCN(C)CC3)C2c2ccccc2)cc1 (stereo not given),-3,1,1,1,67*,6,4%
CCOC(=O)C1CCCN(c2c(Nc3ccc(C)c(C)c3)c(=O)c2=O)C1 (stereo not given),-7,-1,-9,1,57*,-3,3%
O=C(COc1ncnc2ccccc12)Nc1ccc(S(=O)(=O)N2CCOCC2)cc1,1,0,-4,0,43*,?,0%
